The source of these data is article PMC7862700, “An all-to-all approach to the identification of sequence-specific readers for epigenetic DNA modifications on cytosine”.

Assay in all cases: DAPPL (digital affinity profiling via proximity ligation, sequencing); 10 mM Tris-HCl pH 7.5, 50 mM NaCl, 1 mM DTT, 4% glycerol, room temperature, 30 min; GST-TFs on glutathione beads, 16-mer random dsDNA library, 0.1% formaldehyde crosslink after washing; high values mean tight binding
One experiment deals with T1, FEV (Homo sapiens, UniProt Q99581 1-238).
T1 sequence: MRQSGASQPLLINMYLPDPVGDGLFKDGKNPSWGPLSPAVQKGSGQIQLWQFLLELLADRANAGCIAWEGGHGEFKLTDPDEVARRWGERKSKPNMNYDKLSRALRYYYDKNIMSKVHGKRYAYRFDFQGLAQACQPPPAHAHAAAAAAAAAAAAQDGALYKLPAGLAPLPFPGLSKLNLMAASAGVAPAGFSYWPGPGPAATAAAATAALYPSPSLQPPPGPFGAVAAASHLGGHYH
The settings on record: protein: recombinant; tags: N-terminal GST; dsDNA, one strand shown. In short, it runs like this:
(§1)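 A tag-only sample was pooled with DNA-barcoded human transcription factors that had been expressed in yeast as GST fusions and captured on glutathione beads. The pools were incubated for 30 min at room temperature with 200 nmole of a random double-stranded 16-mer DNA library in Tris/NaCl/DTT/glycerol buffer, then washed, crosslinked with 0.1% formaldehyde, proximity-ligated (BsaI/T4 ligase, 1 h, 37 °C), PCR-amplified and sequenced on an Illumina NextSeq500. Binding signal is each hexamer's read frequency for a factor divided by its frequency for the tag-only sample.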

A further experiment has as its target ETV5 (Homo sapiens, UniProt P41161 1-510). The settings on record: protein: recombinant; tags: N-terminal GST; dsDNA, one strand shown. In short, it runs like this:
as §1

For a further experiment, the target named is HSF1 (Homo sapiens, UniProt Q00613 1-529). Conditions: protein: recombinant; tags: N-terminal GST; chain copies: 3; dsDNA, one strand shown. In short, it runs like this:
as §1

Another experiment deals with T2, SPIC (Homo sapiens, UniProt Q8N5J4 1-248).
T2 sequence: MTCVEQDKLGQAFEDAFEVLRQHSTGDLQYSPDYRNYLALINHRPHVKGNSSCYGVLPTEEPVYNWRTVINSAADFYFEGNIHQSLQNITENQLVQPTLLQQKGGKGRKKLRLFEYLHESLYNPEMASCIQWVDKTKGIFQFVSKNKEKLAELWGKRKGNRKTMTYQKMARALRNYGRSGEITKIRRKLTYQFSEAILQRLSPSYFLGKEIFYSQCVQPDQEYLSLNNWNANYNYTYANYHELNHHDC
The settings on record: protein: recombinant; tags: N-terminal GST; dsDNA, one strand shown. In short, it runs like this:
as §1

Another experiment has as its target ELF4 (Homo sapiens, UniProt Q99607 1-663). Conditions: protein: recombinant; tags: N-terminal GST; dsDNA, one strand shown. The method, boiled down: as §1
Another experiment addresses T3, ELK4 (Homo sapiens, UniProt P28324-2 1-405).
T3 sequence: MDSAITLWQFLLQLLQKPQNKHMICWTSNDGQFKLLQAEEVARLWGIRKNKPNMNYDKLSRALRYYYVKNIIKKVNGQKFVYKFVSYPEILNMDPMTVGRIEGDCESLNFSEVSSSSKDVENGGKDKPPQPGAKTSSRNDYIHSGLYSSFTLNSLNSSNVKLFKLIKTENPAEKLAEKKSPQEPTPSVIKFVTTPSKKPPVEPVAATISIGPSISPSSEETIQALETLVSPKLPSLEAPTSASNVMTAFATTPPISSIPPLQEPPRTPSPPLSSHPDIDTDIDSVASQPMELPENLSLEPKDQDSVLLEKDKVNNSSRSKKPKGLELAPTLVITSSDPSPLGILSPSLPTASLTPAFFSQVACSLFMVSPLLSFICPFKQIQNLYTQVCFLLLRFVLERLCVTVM
Conditions: protein: recombinant; tags: N-terminal GST; dsDNA, one strand shown. In short, it runs like this:
as §1

The target in the next experiment is T4, ETV2 (Homo sapiens, UniProt O00321 1-342).
T4 sequence: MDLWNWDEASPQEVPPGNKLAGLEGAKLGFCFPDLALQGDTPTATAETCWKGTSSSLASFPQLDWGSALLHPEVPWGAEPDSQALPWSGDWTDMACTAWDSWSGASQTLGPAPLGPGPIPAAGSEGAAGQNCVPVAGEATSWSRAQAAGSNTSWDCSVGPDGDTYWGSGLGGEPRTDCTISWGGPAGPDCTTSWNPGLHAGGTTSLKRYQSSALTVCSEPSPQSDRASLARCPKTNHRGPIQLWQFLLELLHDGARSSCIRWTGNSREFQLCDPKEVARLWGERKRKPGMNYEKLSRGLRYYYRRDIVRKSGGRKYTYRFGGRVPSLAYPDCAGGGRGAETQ
Conditions: protein: recombinant; tags: N-terminal GST; dsDNA, one strand shown. The method, boiled down:
as §1

A further experiment concerns the target T5, ELF3 (Homo sapiens, UniProt P78545 1-371).
T5 sequence: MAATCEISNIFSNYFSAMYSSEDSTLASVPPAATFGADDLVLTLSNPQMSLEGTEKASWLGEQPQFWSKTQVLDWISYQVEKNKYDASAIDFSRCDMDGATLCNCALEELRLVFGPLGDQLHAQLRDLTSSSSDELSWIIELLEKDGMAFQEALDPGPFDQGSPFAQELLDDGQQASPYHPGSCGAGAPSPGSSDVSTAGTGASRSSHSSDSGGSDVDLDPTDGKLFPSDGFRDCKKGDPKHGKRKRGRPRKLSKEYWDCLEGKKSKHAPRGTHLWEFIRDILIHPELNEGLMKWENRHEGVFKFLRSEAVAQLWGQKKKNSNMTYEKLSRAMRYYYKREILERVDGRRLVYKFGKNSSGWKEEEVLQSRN
Conditions: protein: recombinant; tags: N-terminal GST; dsDNA, one strand shown. In short, it runs like this: as §1

Another experiment addresses CRX (Homo sapiens, UniProt O43186 1-299). The settings on record: protein: recombinant; tags: N-terminal GST; dsDNA, one strand shown. The method, boiled down: as §1
The next experiment deals with ETV1 (Homo sapiens, UniProt P50549 1-477). Conditions: protein: recombinant; tags: N-terminal GST; dsDNA, one strand shown. In short, it runs like this:
as §1

A further experiment addresses T6, ERF (Homo sapiens, UniProt P50548 1-548).
T6 sequence: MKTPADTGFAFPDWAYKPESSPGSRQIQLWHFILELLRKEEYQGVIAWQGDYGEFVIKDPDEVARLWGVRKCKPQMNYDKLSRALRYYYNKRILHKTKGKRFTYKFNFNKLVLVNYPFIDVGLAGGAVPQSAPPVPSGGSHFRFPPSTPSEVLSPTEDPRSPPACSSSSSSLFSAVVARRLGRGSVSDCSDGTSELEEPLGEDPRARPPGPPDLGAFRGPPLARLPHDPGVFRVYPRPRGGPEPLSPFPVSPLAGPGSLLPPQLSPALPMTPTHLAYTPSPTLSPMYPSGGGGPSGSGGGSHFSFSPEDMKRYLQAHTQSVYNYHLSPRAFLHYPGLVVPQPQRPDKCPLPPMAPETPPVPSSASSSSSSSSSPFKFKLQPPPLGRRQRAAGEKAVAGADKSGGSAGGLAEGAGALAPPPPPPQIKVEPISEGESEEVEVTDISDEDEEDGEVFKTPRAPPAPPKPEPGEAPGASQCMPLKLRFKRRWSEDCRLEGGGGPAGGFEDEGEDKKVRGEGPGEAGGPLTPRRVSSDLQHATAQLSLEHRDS
The settings on record: protein: recombinant; tags: N-terminal GST; dsDNA, one strand shown. The method, boiled down: as §1

The next experiment concerns the target T7, ETV3L (Homo sapiens, UniProt Q6ZN32 1-361).
T7 sequence: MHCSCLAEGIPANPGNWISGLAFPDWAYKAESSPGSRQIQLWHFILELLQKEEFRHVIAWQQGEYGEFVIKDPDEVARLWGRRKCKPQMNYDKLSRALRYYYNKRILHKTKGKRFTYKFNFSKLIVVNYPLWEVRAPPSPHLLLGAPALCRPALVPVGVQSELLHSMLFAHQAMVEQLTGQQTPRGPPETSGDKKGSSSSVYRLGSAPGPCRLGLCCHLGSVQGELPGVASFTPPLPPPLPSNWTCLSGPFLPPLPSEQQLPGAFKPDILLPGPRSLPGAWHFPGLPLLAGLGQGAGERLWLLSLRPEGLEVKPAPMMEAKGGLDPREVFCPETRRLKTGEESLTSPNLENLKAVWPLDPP
The settings on record: protein: recombinant; tags: N-terminal GST; dsDNA, one strand shown. The method, boiled down:
as §1

The target in a further experiment is T8, ETS2 (Homo sapiens, UniProt P15036 1-469).
T8 sequence: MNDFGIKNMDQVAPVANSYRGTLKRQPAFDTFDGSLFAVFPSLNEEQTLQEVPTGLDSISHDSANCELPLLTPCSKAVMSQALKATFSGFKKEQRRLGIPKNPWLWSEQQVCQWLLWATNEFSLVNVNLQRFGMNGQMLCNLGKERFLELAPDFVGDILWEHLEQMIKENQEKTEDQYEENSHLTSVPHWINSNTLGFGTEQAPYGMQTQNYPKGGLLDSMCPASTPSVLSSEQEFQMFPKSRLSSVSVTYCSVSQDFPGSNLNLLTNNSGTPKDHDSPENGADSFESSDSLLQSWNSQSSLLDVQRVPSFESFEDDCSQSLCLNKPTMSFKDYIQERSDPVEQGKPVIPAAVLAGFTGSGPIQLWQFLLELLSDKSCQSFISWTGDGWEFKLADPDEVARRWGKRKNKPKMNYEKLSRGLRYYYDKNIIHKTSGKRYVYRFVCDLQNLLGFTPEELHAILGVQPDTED
The settings on record: protein: recombinant; tags: N-terminal GST; dsDNA, one strand shown. The method, boiled down:
as §1

A further experiment deals with T9, SPDEF (Homo sapiens, UniProt O95238 1-335).
T9 sequence: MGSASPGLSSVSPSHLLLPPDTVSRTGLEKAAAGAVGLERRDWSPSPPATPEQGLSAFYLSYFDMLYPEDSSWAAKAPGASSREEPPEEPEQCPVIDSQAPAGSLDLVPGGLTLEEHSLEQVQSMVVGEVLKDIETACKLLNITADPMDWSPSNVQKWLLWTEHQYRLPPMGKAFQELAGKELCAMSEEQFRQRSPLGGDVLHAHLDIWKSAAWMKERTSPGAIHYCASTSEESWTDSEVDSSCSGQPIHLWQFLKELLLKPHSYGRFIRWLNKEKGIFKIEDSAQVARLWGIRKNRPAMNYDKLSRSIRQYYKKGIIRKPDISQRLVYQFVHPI
The settings on record: protein: recombinant; tags: N-terminal GST; dsDNA, one strand shown. The method, boiled down:
as §1

For the next experiment, the target named is T10, ETV7 (Homo sapiens, UniProt Q9Y603 1-341).
T10 sequence: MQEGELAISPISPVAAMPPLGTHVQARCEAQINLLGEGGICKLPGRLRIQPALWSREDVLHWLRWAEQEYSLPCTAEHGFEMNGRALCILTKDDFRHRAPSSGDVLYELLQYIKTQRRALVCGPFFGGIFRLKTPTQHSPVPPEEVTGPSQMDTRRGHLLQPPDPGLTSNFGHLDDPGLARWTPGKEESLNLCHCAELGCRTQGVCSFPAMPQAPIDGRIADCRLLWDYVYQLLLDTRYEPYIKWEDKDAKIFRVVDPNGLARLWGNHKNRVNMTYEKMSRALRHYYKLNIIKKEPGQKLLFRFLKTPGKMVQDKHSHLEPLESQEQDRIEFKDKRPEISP
The settings on record: protein: recombinant; tags: N-terminal GST; dsDNA, one strand shown. In short, it runs like this:
as §1

Another experiment addresses T11, ELF5 (Homo sapiens, UniProt Q9UKW6-2 1-255).
T11 sequence: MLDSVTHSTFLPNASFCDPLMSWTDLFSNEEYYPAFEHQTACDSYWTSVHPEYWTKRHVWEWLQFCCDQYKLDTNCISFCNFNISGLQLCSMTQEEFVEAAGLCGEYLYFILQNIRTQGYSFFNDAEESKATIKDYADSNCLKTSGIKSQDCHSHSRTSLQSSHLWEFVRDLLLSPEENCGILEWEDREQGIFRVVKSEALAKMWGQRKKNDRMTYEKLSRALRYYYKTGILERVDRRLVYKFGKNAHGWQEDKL
Conditions: protein: recombinant; tags: N-terminal GST; dsDNA, one strand shown. In short, it runs like this:
as §1

A further experiment addresses T12, ETV3 (Homo sapiens, UniProt P41162-2 1-143).
T12 sequence: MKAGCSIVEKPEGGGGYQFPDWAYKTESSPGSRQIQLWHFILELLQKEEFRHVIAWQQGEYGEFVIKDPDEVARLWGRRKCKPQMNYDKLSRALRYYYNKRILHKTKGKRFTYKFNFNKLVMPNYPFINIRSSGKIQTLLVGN
The settings on record: protein: recombinant; tags: N-terminal GST; dsDNA, one strand shown. The method, boiled down: as §1

In the next experiment the target is ETV6 (Homo sapiens, UniProt P41212 1-452). The settings on record: protein: recombinant; tags: N-terminal GST; dsDNA, one strand shown. The method, boiled down:
as §1

Sequence of ETV5 (P41161 whole entry): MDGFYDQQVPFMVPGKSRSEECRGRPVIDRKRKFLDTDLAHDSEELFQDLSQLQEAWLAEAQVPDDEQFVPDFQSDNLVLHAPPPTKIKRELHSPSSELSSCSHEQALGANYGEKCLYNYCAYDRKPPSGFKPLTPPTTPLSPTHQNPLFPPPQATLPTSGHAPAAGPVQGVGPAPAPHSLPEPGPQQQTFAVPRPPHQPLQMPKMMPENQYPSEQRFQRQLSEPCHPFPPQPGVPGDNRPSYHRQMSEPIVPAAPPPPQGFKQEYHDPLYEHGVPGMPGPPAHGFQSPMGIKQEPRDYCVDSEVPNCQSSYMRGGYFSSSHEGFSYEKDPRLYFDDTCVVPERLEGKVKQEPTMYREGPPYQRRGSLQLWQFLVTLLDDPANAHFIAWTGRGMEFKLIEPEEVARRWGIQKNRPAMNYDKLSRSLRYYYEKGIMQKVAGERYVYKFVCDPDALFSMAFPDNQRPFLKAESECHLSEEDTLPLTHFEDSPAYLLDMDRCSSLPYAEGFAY
Sequence of CRX (O43186 whole entry): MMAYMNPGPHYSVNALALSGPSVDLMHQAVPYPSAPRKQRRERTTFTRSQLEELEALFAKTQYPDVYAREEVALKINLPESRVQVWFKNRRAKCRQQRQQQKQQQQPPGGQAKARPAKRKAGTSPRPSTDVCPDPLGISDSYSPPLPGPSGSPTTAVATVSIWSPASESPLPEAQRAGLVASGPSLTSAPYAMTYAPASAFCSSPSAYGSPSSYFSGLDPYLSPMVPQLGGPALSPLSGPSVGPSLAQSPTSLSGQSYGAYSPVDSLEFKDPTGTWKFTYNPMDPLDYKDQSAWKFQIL
Sequence of HSF1 (Q00613 whole entry): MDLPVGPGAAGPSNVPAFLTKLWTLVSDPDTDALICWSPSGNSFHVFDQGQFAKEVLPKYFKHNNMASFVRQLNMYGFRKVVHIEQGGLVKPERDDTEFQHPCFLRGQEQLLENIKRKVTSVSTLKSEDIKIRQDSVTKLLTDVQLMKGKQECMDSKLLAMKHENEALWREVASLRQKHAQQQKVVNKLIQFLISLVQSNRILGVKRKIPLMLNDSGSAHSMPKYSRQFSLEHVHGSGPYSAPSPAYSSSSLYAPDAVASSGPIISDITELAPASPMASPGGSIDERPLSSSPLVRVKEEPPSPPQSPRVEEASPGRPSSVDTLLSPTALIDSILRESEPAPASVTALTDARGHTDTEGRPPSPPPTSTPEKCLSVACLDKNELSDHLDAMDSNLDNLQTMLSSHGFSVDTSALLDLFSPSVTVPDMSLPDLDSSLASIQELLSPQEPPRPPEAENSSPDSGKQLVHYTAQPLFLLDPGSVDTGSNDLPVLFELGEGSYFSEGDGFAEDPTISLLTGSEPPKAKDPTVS
Sequence of ETV6 (P41212 whole entry): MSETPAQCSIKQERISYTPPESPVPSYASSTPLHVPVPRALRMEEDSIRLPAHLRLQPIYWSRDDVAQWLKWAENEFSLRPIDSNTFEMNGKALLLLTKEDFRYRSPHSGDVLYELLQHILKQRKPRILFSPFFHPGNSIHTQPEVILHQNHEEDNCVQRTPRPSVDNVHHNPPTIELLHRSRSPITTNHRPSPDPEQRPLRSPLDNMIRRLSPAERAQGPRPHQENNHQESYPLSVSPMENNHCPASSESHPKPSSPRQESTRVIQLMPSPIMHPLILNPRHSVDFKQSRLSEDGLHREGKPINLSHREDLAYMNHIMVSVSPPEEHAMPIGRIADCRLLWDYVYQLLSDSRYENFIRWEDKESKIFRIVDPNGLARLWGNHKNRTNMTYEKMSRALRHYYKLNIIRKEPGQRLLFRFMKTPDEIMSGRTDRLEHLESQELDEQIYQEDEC
Sequence of ELF4 (Q99607 whole entry): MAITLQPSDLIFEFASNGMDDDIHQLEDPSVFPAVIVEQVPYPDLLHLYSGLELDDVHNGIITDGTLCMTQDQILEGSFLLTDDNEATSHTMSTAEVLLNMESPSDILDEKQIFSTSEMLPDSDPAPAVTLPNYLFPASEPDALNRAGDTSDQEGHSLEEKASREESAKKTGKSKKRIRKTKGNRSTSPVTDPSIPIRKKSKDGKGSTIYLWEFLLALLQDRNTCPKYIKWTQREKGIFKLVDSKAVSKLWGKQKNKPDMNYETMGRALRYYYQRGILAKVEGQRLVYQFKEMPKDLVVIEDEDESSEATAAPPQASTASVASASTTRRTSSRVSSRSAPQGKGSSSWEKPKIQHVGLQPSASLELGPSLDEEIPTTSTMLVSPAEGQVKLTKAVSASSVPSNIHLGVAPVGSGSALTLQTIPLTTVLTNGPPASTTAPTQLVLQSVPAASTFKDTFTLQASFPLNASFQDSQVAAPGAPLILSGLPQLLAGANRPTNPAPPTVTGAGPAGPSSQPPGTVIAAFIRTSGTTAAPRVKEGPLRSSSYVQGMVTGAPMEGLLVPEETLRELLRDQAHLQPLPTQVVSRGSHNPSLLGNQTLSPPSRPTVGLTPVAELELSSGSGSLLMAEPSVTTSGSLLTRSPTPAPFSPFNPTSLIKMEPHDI
Sequence of ETV1 (P50549 whole entry): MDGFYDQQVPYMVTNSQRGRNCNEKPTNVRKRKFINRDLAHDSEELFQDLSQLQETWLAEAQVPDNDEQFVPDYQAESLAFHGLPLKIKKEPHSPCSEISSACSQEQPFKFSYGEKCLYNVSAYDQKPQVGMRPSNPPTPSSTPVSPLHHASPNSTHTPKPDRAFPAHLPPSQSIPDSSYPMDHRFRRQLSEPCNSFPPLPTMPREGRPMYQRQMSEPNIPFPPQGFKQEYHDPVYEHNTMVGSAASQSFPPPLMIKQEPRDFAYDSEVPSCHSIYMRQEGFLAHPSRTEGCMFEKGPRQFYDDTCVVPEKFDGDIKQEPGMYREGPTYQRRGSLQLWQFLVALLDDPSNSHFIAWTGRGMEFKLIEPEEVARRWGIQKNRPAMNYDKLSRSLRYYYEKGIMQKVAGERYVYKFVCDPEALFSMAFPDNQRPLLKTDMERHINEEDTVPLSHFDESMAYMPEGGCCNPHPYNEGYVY

Take AATAAT: the binding signal in the experiment with FEV is 1.28 fold enrichment (6-mer frequency, TF over GST control); with ETV5, 1.35 fold enrichment (6-mer frequency, TF over GST control); with HSF1, 1.93 fold enrichment (6-mer frequency, TF over GST control); with SPIC, 1.31 fold enrichment (6-mer frequency, TF over GST control); with ELF4 it was 1.24 fold enrichment (6-mer frequency, TF over GST control); with ELK4 it was 1.22 fold enrichment (6-mer frequency, TF over GST control). In addition, the binding signal with ETV2 was 1.34 fold enrichment (6-mer frequency, TF over GST control); in the experiment with ELF3 it was 1.42 fold enrichment (6-mer frequency, TF over GST control); with CRX, 2.41 fold enrichment (6-mer frequency, TF over GST control); with ETV1 it was 1.24 fold enrichment (6-mer frequency, TF over GST control); in the experiment with ERF, 1.52 fold enrichment (6-mer frequency, TF over GST control); in the experiment with ETV3L it was 1.35 fold enrichment (6-mer frequency, TF over GST control). Moreover, the binding signal with ETS2 is 1.42 fold enrichment (6-mer frequency, TF over GST control); with SPDEF it was 1.21 fold enrichment (6-mer frequency, TF over GST control); with ETV7, 1.23 fold enrichment (6-mer frequency, TF over GST control); with ELF5, 1.29 fold enrichment (6-mer frequency, TF over GST control); in the experiment with ETV3, 1.27 fold enrichment (6-mer frequency, TF over GST control); in the experiment with ETV6, 1.34 fold enrichment (6-mer frequency, TF over GST control).
